Bioassay records as filed in PubChem BioAssay.
ABHD5-PLIN5 inh: ABHD5-PLIN5 protein interaction inhibition; Q00G26+Q8WTS1; Split G. princeps luciferase complementation, luminescence, 4 h; inhibition, % at 4 µM; 360,000 compounds, 0.78% hits; AID 602281;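 active = inhibition above the mean inhibition across every tested compound plus 3 SD, cut at about 22% in these data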;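 also: 0% = DMSO only wells and the 100% control is not disclosed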
NOD2 RIPK2 PPI: blocks binding of human NOD2 to RIPK2. CHO BLA complementation NOD2-RIPK2, CCF4 ratio. inhibition, % at 4.98 µM. 360,000 compounds, 0.38% hits. O43353; in the data active = inhibition above about 21%;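 also: 0% = vehicle only and 100% = reference blocker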
TLR4-MyD88 BLA: TLR4-MyD88 interaction inhibition in cells. inhibition, % at 8.4 µM. 200,000 compounds, 0.18% hits. AID 861. HeLa CL3-4 TLR4/MyD88 BLA complementation, FRET ratio; in the data active = inhibition above about 25%;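 also: 0% = vehicle and 100% = reference inhibitor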
TLR9-MyD88 block: TLR9-MyD88 interaction inhibition. inhibition, % at 4.98 µM. Q9NR96+Q99836. CHO BLA complementation TLR9-MyD88, CCF4 FRET ratio. 340,000 compounds, 0.21% hits;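 active = inhibition above the mean over all tested compounds plus 3 SD, cut at about 21% in these data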;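 also: 0% = DMSO only wells and 100% = clavulanate BLA inhibitor control wells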
ABHD5-PLIN5 conf: ABHD5-PLIN5 interaction inhibition, confirmed; inhibition, % at 4 µM; 2,200 compounds, 67% hits; biochemical ABHD5-PLIN5 interaction, luminescence; shares compounds with ABHD5-PLIN5 inh; AID 651612; in the data active = inhibition above about 23%;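 also: 0% = DMSO vehicle wells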
HNF4 counter: HNF4 split-luciferase signal hit, counter-screen; HNF4 dimerization, luminescence, biochemical; inhibition, % at 4 µM; shares compounds with ABHD5-PLIN5 inh; 2,200 compounds, 77% hits;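 active = mean inhibition across replicate wells exceeding the computed hit threshold, cut at about 13% in these data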;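 also: light from luciferase halves that rejoin when HNF4 fusion proteins dimerize; 0% = DMSO only wells and the 100% control is not given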
Target sequence (P41235 whole entry, looked up, the tested form may be a part): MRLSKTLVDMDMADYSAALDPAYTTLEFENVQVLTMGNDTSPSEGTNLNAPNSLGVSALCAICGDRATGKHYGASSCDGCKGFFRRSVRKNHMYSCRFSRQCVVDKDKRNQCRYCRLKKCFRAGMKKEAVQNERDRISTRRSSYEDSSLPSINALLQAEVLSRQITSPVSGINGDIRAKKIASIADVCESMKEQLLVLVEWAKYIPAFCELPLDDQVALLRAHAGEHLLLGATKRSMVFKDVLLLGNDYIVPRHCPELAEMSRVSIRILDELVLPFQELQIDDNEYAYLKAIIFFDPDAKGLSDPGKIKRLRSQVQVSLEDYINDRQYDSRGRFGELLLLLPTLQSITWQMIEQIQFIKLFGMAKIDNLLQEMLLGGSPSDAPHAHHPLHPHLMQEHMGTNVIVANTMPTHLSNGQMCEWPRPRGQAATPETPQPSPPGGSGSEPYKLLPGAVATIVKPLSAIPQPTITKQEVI
Numbers without * were called inactive; nt = no result shown. Only some compounds are listed: those with a hit (about 1.2% of all), similar ones and a draw of the others.

SMILES	ABHD5-PLIN5 inh	NOD2 RIPK2 PPI	TLR4-MyD88 BLA	TLR9-MyD88 block	ABHD5-PLIN5 conf	HNF4 counter
CC(C)(C)NC(=O)C(c1ccnc2ccccc12)n1c(=O)c(-c2ccco2)nc2ccccc21 (stereo not drawn)	58*	-7	nt	nt	42*	7
CCN(CC)CCOc1ccc(/C(=C(\Cl)c2ccccc2)c2ccccc2)cc1	49*	4	nt	-5	76*	29*
Cc1ccc(Cl)c(NC(=O)COC(=O)CNS(=O)(=O)/C=C/c2ccccc2)c1Cl	44*	-4	-3	8	3	6
COc1ccc2c(c1)/C(=C\c1cccc(/C=C3/C(=O)Nc4ccc(OC)cc43)n1)C(=O)N2	51*	-4	nt	-3	100*	98*
COCc1ccc(CN2CCCC(C(=O)Nc3ccc(-c4cscn4)cc3)C2)o1 (stereo not drawn)	3	0	nt	-2	nt	nt
COc1ccc(NS(=O)(=O)c2ccc(C)c(C(=O)NCCCN3CCCC3=O)c2)cc1	23*	-6	nt	11	4	3
COc1ccc(S(=O)(=O)N(C(=O)c2ccco2)c2cc3sc(=O)oc3c3ccccc23)cc1	97*	-21	-6	-12	-24	110*
CCN(C(=O)CSc1nnc(NCCOC)s1)c1c(N)n(Cc2ccccc2)c(=O)[nH]c1=O	-1	6	nt	16	nt	nt
CCN(CC)CC(C)(C)C(=O)/C=C/c1ccc(/C=C/C(=O)C(C)(C)CN(CC)CC)cc1	95*	84*	nt	21	101*	107*
COc1ccccc1NC(=O)CCc1nnc2ccc(NCc3ccco3)nn12	9	-5	nt	-14	nt	nt
Cc1ccc(-c2oc3ncnc(N)c3c2-c2ccc(C)cc2)cc1	24*	-18	-8	0	7	4
Cn1cc(CN(CCCN2CCOCC2)C(=S)Nc2cccc(Cl)c2)c2ccccc21	25*	-6	13	-16	11	-1
O=C(/C=C/c1ccccc1Br)c1ccc2c(c1)OCO2	0	-3	nt	-7	nt	nt
Cc1ccc(C(=O)c2coc3c2C(=O)C(=O)c2ccccc2-3)cc1	85*	-6	-6	5	94*	65*
C=CCOc1ccc(C=CC(=O)c2c(O)c(OC)c(OC)c(OC)c2OC)cc1	59*	-5	nt	-6	72*	56*
Cc1ccccc1OCCC(=O)Nc1ccc(S(=O)(=O)N2CCCC2)cc1	2	4	nt	4	nt	nt
Cc1noc(C)c1S(=O)(=O)N1CCCN(C(=O)/C=C/c2ccccc2F)CC1	-2	-17	nt	-12	nt	nt
CC(C)CCNC(=O)C1CC(=O)N(CCc2ccccc2)C1 (stereo not drawn)	-2	-1	nt	-7	nt	nt
COc1cccc(CC(=O)OC(C)C(=O)Nc2ccc(N3CCOCC3)cc2)c1 (stereo not drawn)	7	-3	nt	-11	nt	nt
COc1ccc(C2CC(c3cccs3)=Nc3ccccc3S2)cc1 (stereo not drawn)	60*	4	2	1	-4	-11
Cc1noc(C)c1C(=O)OC(C)C(=O)Nc1ccc(C(N)=O)cc1 (stereo not drawn)	-2	0	nt	-1	nt	nt
CCOC(=O)c1c(-c2ccc(C)o2)csc1NC(=O)CSc1nnc(C)s1	33*	19	2	2	7	37*
Cc1ccc(-n2ncc3c2CC(C)(C)CC3NC(=O)CCc2ccncc2)cc1 (stereo not drawn)	-3	5	nt	-2	nt	nt
O=C1/C(=C/c2cccc([N+](=O)[O-])c2)CCc2ccccc21	37*	1	7	-2	56*	46*
CC1CC(C)(C)Nc2ccc(OC(=O)c3ccco3)cc21 (stereo not drawn)	28*	8	2	1	71*	61*
SMILES	ABHD5-PLIN5 inh	NOD2 RIPK2 PPI	TLR4-MyD88 BLA	TLR9-MyD88 block	ABHD5-PLIN5 conf	HNF4 counter
CC(C)(CO)NS(=O)(=O)c1ccc2c(c1)Cc1cc(S(=O)(=O)NC(C)(C)CO)ccc1-2	5	-6	nt	0	nt	nt
O=C1OC(c2ccc(Cl)cc2)=N/C1=C\C=C\c1ccco1	53*	-2	6	-4	18	17*
O=C(CCN1CCc2ccccc2C(c2ccccc2)C1)c1ccc2c(c1)OCCO2 (stereo not drawn)	26*	11	0	4	23*	86*
COc1ccc(C(=O)OCC(=O)N2CCN(S(=O)(=O)c3ccc(C)cc3)CC2)cc1[N+](=O)[O-]	86*	-9	nt	-13	2	7
Cc1cc(C)c2nc(-c3ccccn3)cc(C(=O)NCc3ccco3)c2c1	45*	-6	-1	6	21	26*
CC[C@@H](C)[C@@H]1CN([C@@H](C)CN2CCC[C@H]2CN2C(N)=NC[C@@H]2Cc2ccccc2)C(=N)N1CCCC1CCCC1	29*	6	nt	1	11	-1
Cc1ccc(S(=O)(=O)N2CCC(C(=O)OCC(=O)NCc3cccc(Cl)c3)CC2)cc1C	4	-5	nt	2	nt	nt
CCC(=O)Nc1cccc(C(=O)/C=C/c2cccs2)c1	33*	-16	3	5	49*	37*
COc1ccccc1-c1cc(C(=O)NC2CCN(C)CC2)c2ccc(Cl)c(C)c2n1	32*	10	nt	7	20	-3
Cc1cccc(S(=O)(=O)c2c(N)n(Cc3ccco3)c3nc4ccccc4nc23)c1	6	6	3	5	nt	nt
OC[C@@H]1[C@@H](c2ccc(Cl)cc2)C(c2ccccc2)=NN1c1ccccc1	-6	8	nt	-7	nt	nt
Cc1ccc(C(=O)NCCCN2CCN(CCCNC(=O)c3ccc(C)cc3)CC2)cc1	4	-11	nt	-5	nt	nt
CSc1ccc2c(c1)C(N1CCN(C)CC1)Cc1ccc(F)cc1S2 (stereo not drawn)	26*	17	nt	nt	18	3
CCN(CC)C(=O)C1=C(C)N(CCCN2CCCC2=O)C(=O)C(CC(=O)NCc2ccco2)C1 (stereo not drawn)	-12	-10	nt	1	nt	nt
COc1ccc(/C=C/C(=O)c2ccc(C)c([N+](=O)[O-])c2)cc1O	40*	0	8	11	80*	73*
COc1ccc(-c2n[nH]nc2C2=CC(=O)CC(C)(C)C2)cc1	3	-8	nt	4	nt	nt
Cc1ccccc1C(=O)Nc1c(C(=O)N(CCN(C)C)Cc2ccco2)oc2ccccc12	5	0	nt	3	nt	nt
CCCNc1c(NC(=O)c2cccs2)c(=O)oc2ccccc12	5	-2	nt	-12	nt	nt
COC(=O)C1=C(C)NC2=C(C(=O)CCC2)C1c1ccc(-c2ccsc2C(=O)OC)o1 (stereo not drawn)	24*	-15	nt	-6	8	10
O=C(CCl)N1N=C(c2ccco2)CC1c1ccco1 (stereo not drawn)	38*	-16	nt	-2	25*	22*
Cc1ccc(C(=O)O/N=C(\N)c2nonc2N)cc1	0	-14	-7	9	nt	nt
O=c1cc(-c2cccs2)oc2ccc(Cl)cc12	-5	-11	6	-4	nt	nt
COc1ccc(C(=O)c2coc(-c3ccccc3C(=O)O)c2C(=O)O)cc1	3	6	3	2	nt	nt
COc1ccc(-c2sc3ccccc3c2-c2ccc(OCCN(C)C)cc2)cc1	40*	4	nt	-5	21	8
Cc1onc(C(=O)Nc2ccc(OC(F)(F)F)cc2)c1[N+](=O)[O-]	-7	-4	nt	3	nt	nt
